# Reference: PubChem BioAssay (NCI)
# This is part of a sample that, as a whole, favours compounds with a hit. Of some 83,000 tested, about 20% had one in any assay.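 Each cell line was grown in a 96-well plate and treated with one concentration of compound for 48 hours. Values below 10 were considered active.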 Values without a mark were called inactive. Calls of active or inactive are those of the source.
# Tested on: HL-60(TB) leukemia
# Experiment: NCI-60 one-dose screen, 48 h (100 = growth as untreated, 0 = no growth, -100 = all killed)
# Details: 10 µM unless noted
row,Structure (SMILES),growth
1,O=S(=O)(NCCCNc1nccc(-c2c(-c3cccc(O)c3)nc3occn23)n1)c1ccc(Br)cc1,69.7%
2,C=C1C(=O)O[C@H]2[C@H]1CC/C(COC(=O)N[C@H](Cc1c[nH]c3ccccc13)C(=O)OC)=C\CC[C@@]1(C)O[C@@H]21,-58% (active)
3,O=C1NC(=O)C(CSc2ccccc2)(c2ccccc2)N1 (stereo not given),99.9%
4,O=C(NC(CSSCC(NC(=O)c1ccccc1)C(=O)O)C(=O)O)c1ccccc1 (stereo not given),60.7%
5,COc1ccccc1CNc1nc(N)nc2[nH]c3ccc(O)cc3c12,34.3%
6,Cc1cc(N2CCN(C)CC2)nc(NC2CCCC(Nc3ccnc4cc(Cl)ccc34)C2)n1 (stereo not given),-64.9% (active)
7,CCCCCCCCCc1ccc(OC(C)=O)cc1,108%
8,O=C(Nc1cccc(-n2cc(-c3ccncc3)c(-c3cc(O)cc(Cl)c3)n2)c1)Nc1ccc(Cl)c(Cl)c1,-23.4% (active)
9,CC1(C)N=C(N)N=C(N)N1c1cccc(CN)c1,86.8%
10,COc1cc2c(cc1-c1c(C)noc1C)ncc1nc(C3CCC(F)(F)CC3)n(C3CCC(OC(F)F)CC3)c12 (stereo not given),7.4% (active)
11,O=C(Cn1cc(CSc2nc3ccccc3o2)nn1)Nc1ccc(F)cc1F,102%
12,Nc1ccc(-c2cc3c(Nc4ccc(Oc5cccc(C(F)(F)F)c5)c(Cl)c4)ncnc3s2)cc1,54.9%
13,O=c1oc2c(cnc3ccccc32)cc1-c1cccc(Cl)c1,102%
14,O=C(/C=C/C12c3ccccc3C(c3ccccc31)C1C(=O)NC(=O)C12)c1ccc(Cl)cc1Cl (stereo not given),-8.27% (active)
15,CCN(CC)CCNc1ccc(CO)c2sc3ccccc3c(=O)c12,60.8%
16,CC1O[C@@H](OC2[C@H](OC(=O)/C=C/c3ccc(O)c(O)c3)C(COC3O[C@H](C)C(O)C(O)[C@@H]3O)O[C@@H](OCCc3ccc(O)c(O)c3)[C@H]2O)[C@@H](O)C(O)[C@H]1O (stereo not given in full),103%
17,Oc1c(CN2CCCC2)cc(CSCc2ccccc2)c2cccnc12,-23.7% (active)
18,CCN(CC)c1ccc2nc3ccc(N=Nc4ccc(N(C)C)cc4)cc3[n+](-c3ccccc3)c2c1,-32.2% (active)
19,CCOC(=O)CSC(=S)SCC(=O)OCC,103%
20,O=C(O)CC1=CCCCC1,95.5%
21,CC(C)(C)C(=O)Nc1nc2c(s1)CCc1ccn(S(=O)(=O)c3ccccc3)c1-2,70%
22,NC(=O)c1c(OCc2c(F)cc(Br)cc2F)nsc1NC(=O)NCCCCN1CCCC1,-64.6% (active)
23,COc1ccc(-c2cc(-c3ccc(OC)cc3)nc(NCCCNc3ccnc4cc(Cl)ccc34)n2)cc1,-37.7% (active)
24,COc1cc(/C=C2\C=C(c3ccc(F)cc3)N(Cc3ccccc3)C2=O)cc(OC)c1OC,75.9%
25,COc1ccc(OC)c(Cn2cc3c(c2)-c2oncc2CC3)c1,13.7%
